# NS1 function inh: qHTS Assay for Inhibitors of Influenza NS1 Protein Function | Potency, µM (titrated, usually from 46.1 µM), for inactives: top-dose activity, positive = more growth | 270,000 compounds, 0.4% hits; calls by dose curve; note: potency is the fitted concentration of half-maximal effect; actives are rising curves; nearly all actives have a fitted effect of over 50% in size
#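 In this qHTS, NS1 from influenza A is expressed in budding yeast, where it slows growth. Cells are switched from glucose to 2% galactose medium (pH 6.0, -URA), treated with compound, and growth recovery is read at OD600.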
# Pf growth 96h: Primary qHTS for delayed death inhibitors of the malarial parasite plastid, 96 hour incubation; 320,000 compounds, 6.9% hits; P. falciparum luciferase reporter growth, 96 h; Potency, µM (top dose mostly 28.7 µM), inactives show at the top dose activity change, negative = inhibition, actives largely listed as inhibitors; note: potency is the fitted concentration of half-maximal effect; % is set by controls: 0 for no effect and ±100 for the full control effect
#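 Cell-based qHTS: luciferase-tagged P. falciparum in erythrocytes (2% hematocrit, 0.05% parasitemia final) incubated with compounds for 96 hours, 37 C, 5% CO2; luciferase detection reagent then added and luminescence measured.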
# Shiga toxin inh: A qHTS for Small Molecule Inhibitors of Shiga Toxin | Vero cells, Shiga toxin protein synthesis inhibition reporter | 290,000 compounds, 9.2% hits | inhibition, % at 38.7 µM; in the data active = inhibition mostly above about 28%, no sharp cut-off; inactive = mostly below about 43%; note: 0% is about no effect
# Pf growth 48h: Primary qHTS for delayed death inhibitors of the malarial parasite plastid, 48 hour incubation. AID 504832, 2011. P. falciparum luciferase growth in erythrocytes, 48 h. 310,000 compounds, 5.9% hits. Potency, µM (series often up to 28.7 µM), without a hit: top-dose activity change, negative = inhibition, most hits filed as inhibitors; note: potency is the fitted concentration of half-maximal effect; % is set by controls: 0 for no effect and ±100 for the full control effect
#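 Growth was read as firefly luciferase luminescence after a 48 h, 37 C, 5% CO2 exposure of compounds to reporter-bearing P. falciparum cultures (0.1% parasitemia, 2% hematocrit final) in Albumax-supplemented RPMI 1640.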
# Cycloheximide cs: Cycloheximide Counterscreen for Small Molecule Inhibitors of Shiga Toxin. cell reporter, cycloheximide protein synthesis inhibition counterscreen. max response, %. 300,000 compounds, 12% hits. AID 2314, 2010; in the data active = max response mostly above about 13%, no sharp cut-off; inactive = mostly below about 14%; note: read at 38.3 µM for the half of the compounds with a filed dose; 0% is about no effect
# Sm TGR block: qHTS Assay for the Inhibitors of Schistosoma Mansoni Peroxiredoxins. purified TGR, DTNB reduction, TNB absorbance 405 nm. Potency, µM (series often up to 114 µM), inactives show at the top dose activity change, negative = inhibition, usual class: inhibitors. 360,000 compounds, 3% hits. Schistosoma mansoni thioredoxin glutathione reductase (TGR), Q962Y6. AID 485364, 2010; note: potency is the fitted concentration of half-maximal effect; % is set by controls: 0 for no effect and ±100 for the full control effect; nearly all actives have a fitted effect of over 60% in size
#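 First, TGR (20 nM dispensed) and NADPH were mixed with compound. Second, a 15 min room-temperature incubation followed. Third, further NADPH and then DTNB were added to start the reaction. Finally, TNB absorbance was monitored kinetically.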
# Numbers without * were called inactive; ? = inconclusive; / = no result shown; [ ] = remark or other dose. An excerpt weighted towards active compounds, which were near 21% of everything screened. Unless noted, calls come from the whole dose curve; as a rule, active = well fitted curve in the direction sought with a large enough effect; inconclusive = small, poorly fitted or top-dose-only effect, or another doubt; inactive = no such curve, though single readings can be large; an effect the other way counts as inactive or inconclusive.
SMILES,NS1 function inh,Pf growth 96h,Shiga toxin inh,Pf growth 48h,Cycloheximide cs,Sm TGR block
CCCn1c(N)c(N(CCOC)C(=O)c2cccc(C(F)(F)F)c2)c(=O)[nH]c1=O,7%,20%,17,19%,6,6%
Cc1ccc(/C(N)=N/OC(=O)CCC2CCCCC2)cc1,-33%,?,38,16%,14*,3%
COc1ccc(NC(=O)C2CC(c3ccc(OC)c(OC)c3)=NO2)cc1OC (stereo unspecified),0%,13µM*,-15,-4%,1,2%
COCc1ccc(CN2CCC(C(=O)Nc3cccc(-c4cccc(Cl)c4)c3)CC2)o1,-13%,?,-28,13µM*,-3,?
CCCCSc1nc(SCC(=O)NCc2ccco2)c2c3c(sc2n1)COC(C)(CC)C3 (stereo unspecified),24%,9.3µM*,0,?,2,?
CNC(=S)NNC(=O)c1cn(C)nc1C,/,?,22,?,0,6%
Cc1ccc(/C=C/C(=O)Nc2ccc(Oc3ccccc3)cc2)o1,-8%,?,54,5%,26*,18µM*
Cc1ccsc1/C=N\NC(=O)c1n[nH]c2c1CCC2,4%,10µM*,3,49%,11*,-9%
CC(=O)c1ccc(NC(=O)C(C)OC(=O)COc2ccc(C#N)cc2)cc1 (stereo unspecified),-16%,1%,-12,5%,-3,-10%
COc1ccc(-c2noc(CCC(=O)Nc3cc(Cl)c(OC)cc3OC)n2)cc1,-14%,?,46*,/,41*,0%
O[C@H]1[C@H](O)[C@@H](O)CN2CC[C@H](O)[C@H]12,8%,20%,-3,-15%,7,-10%
O=C(Cn1cc(S(=O)(=O)Cc2cccc(Cl)c2)c2ccccc21)Nc1ccccc1Cl,/,/,/,/,/,-10%
CCC(=O)Nc1c(C)cc(C)cc1Cl,10%,195%,4,7%,4,-4%
COc1ccccc1-c1ccc(/C=N/O)o1,-44%,14%,36,27%,11,7%
FC(F)(F)c1ccc2c(c1)n(Cc1ccccc1)c1[n+]2CCCCC1,/,?,4,6.6µM*,4,?
COc1ccc(C(=O)CSc2nnc(-c3ccco3)c(-c3ccco3)n2)cc1,6%,1.5µM*,20,-3%,10,/
COc1ccc(NC(=O)C(c2cc3c(cc2[N+](=O)[O-])OCO3)N(C)c2ccccc2)cc1 (stereo unspecified),-5%,-36%,47,6%,19*,4%
Cc1cc(C)c(S(=O)(=O)Nc2ccc(-c3cn4ccccc4n3)cc2)c(C)c1,14%,/,15,15µM*,15,-8%
Cc1cc(C)cc(OCc2ccc(C(=O)Nc3ccccc3F)o2)c1,/,/,/,/,/,-1%
COc1ccccc1-c1ccc(Nc2cccc(C(C)=O)c2)nn1,-10%,2%,74*,20%,37*,-31%
COc1cc(=O)n2c(-c3ccccc3)csc2n1,-4%,1%,10,6%,5,2%
Cc1ccc(NC(=O)C(c2ccccc2)N2CCN(CC(=O)NC3CC3)CC2)cc1Cl (stereo unspecified),/,?,/,5.2µM*,/,-3%
CCOCCCNCc1cc(Br)ccc1OCc1ccccc1,-10%,?,6,10µM*,-4,-3%
Cc1cc(C(=O)CN2CCCC(C)C2)c(C)n1-c1ccc(F)cc1 (stereo unspecified),8%,?,53*,43%,50*,-16%
CCc1ccc2[nH]c(=O)c(CN(CCN(C)C)C(=O)Nc3ccccc3OC)cc2c1,2%,?,-15,?,-2,-25%
SMILES,NS1 function inh,Pf growth 96h,Shiga toxin inh,Pf growth 48h,Cycloheximide cs,Sm TGR block
Cc1cc(C)c(C(=O)N2CCCC(CNC(=O)C3(c4ccc(Cl)cc4)CC3)C2)c(=O)[nH]1 (stereo unspecified),1%,?,-4,23%,1,7%
COc1ccc(N2CS(=O)(=O)/C(=C/N(C)C)C2=O)cc1,12%,294%,75*,106%,39*,7%
Cc1ccc(N(CC(C)C)S(=O)(=O)c2nnc(NC(=O)c3ccco3)s2)cc1,/,/,/,/,/,12%
O=[N+]([O-])c1cccc(-c2ccc(SCc3ccccn3)nn2)c1,/,0%,56*,86%,37*,4%
O=C(CN1CCc2ccccc21)NN1CC(=O)N(c2ccc(Cl)cc2)CC1=O,8%,?,-4,-31%,-1,5%
Cc1cc([N+](=O)[O-])nn1CC(=O)N(C)C1CCCCC1,2%,19%,-5,14%,1,14%
Cc1cc(C2=NNC(=NC3CC3)SC2)c(C)n1Cc1ccco1,5%,?,137*,-54%,95*,-9%
O=C(CSc1ccc(-c2ccccc2)nn1)c1cccs1,-1%,21%,55,35%,28*,14%
Cc1oc2ncn(CC(C)C)c(=O)c2c1C(=O)NCCCN1CCCCC1C (stereo unspecified),/,/,/,/,/,8%
CN(C(=O)COC(=O)CCC(=O)c1ccc(Cl)cc1)c1c(N)n(Cc2ccccc2)c(=O)[nH]c1=O,/,2.1µM*,/,20%,/,?
O=[N+]([O-])c1cccc(/C=N/Nc2ccccn2)c1,/,?,65*,145%,16,1%
CCc1ccc(C2CC(=O)c3c([nH]c(C(=O)OC4CCCCCC4)c3C)C2)cc1 (stereo unspecified),/,/,/,/,/,2%
CC(C(=O)N(C)C1CCS(=O)(=O)C1)N1C(=O)/C(=C/c2ccco2)SC1=S (stereo unspecified),19%,?,-5,-16%,-5,25µM*
COCCN(C(=O)CSc1n[nH]c(-c2ccccc2)n1)c1c(N)n(Cc2ccccc2)c(=O)[nH]c1=O,/,-8%,/,?,/,0%
CC1Cc2ccccc2N1C(=O)Cn1cnc2c1c(=O)n(C)c(=O)n2C (stereo unspecified),21%,23%,-11,12%,4,-4%
Cc1ccc(NC(=O)CSc2nnc(-c3cc4occc4n3C)n2-c2ccccc2C)c(C)c1,/,/,/,/,/,1%
CC(=O)c1ccc(Nc2ccc(-c3ccccc3C)nn2)cc1,-10%,10%,107*,-8%,55*,/
Cc1onc(-c2ccccc2)c1C(=O)OCC(=O)N(CC(C)C)c1c(N)n(Cc2ccccc2)c(=O)[nH]c1=O,/,?,/,13µM*,/,-5%
CC(/C=N/NC(=O)c1nn(C)c(C)c1Br)=C\c1ccccc1,-50%,-1%,117*,54%,63*,-3%
CC(C)Oc1ccc(C2NC(=O)c3ccccc3O2)cc1 (stereo unspecified),3%,?,10,1%,1,-5%
